According to the supplement of paper PMC11417369:
Whole data set: some 25,000 sequences, median “ln(normalized median fluorescence intensity)” near 9.7, cut for the highest 2% near 11. Shown is part of a subset that was picked to be rich in the highest values.

tested on: PfAP2-HC AP2 domain (GST-tagged); assay: gcPBM binding intensity (ln(normalized median fluorescence intensity)); higher = stronger DNA binding
Summary of the method: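 In this array assay, P. falciparum DNA-binding domains with a GST tag, expressed in E. coli, were applied for 1 h to primer-extended double-stranded 36-bp intergenic genomic probes and negative controls on an Agilent 4 × 180k array. Bound protein was visualised with Alexa488 anti-GST antibody at 488 nm. Binding intensity is the highest Masliner-normalised natural-log median intensity across replicate spots of either probe orientation.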

Sequence | gcPBM binding intensity (ln)
TATACAGACAGACACACACACATATATAAATATGTA [CACACA_site6912] | 10.6
TACTTACCAAAATACACACACACACTAGATATATAA [CACACA_site5096] | 11.3
AAGGCAAACAAACACACACACATATATACATATATA [CACACA_site2122] | 10.4
AATTAAACTCACACCACACACAAAAAAAAAAAAAAA [CACACA_site693] | 10.3
TACACATACCCATACACACGCATAGAAACATACGAA [CACACA_site5212] | 10.2
ATATAAAGAAATTAATTTTTCAACAATAAAAATATA [CACACA_negctrl_site1262] | 9.35
GTCATATATAATTGTTGTACATTTTTATAATTATGT [XGTACX_site8091] | 9.83
TGATTATAGACACGCGCACACACAACAAAAAAAAAA [CACACA_site9179] | 10.1
AAATAACACATATATACACACATATAAATATAATAT [CACACA_site2692] | 10.3
TATACCTATAGACACACACACATAAATAGATATATA [CACACA_site6748] | 11.1
AAAAAATTAACCGTAACACACACACCGATATATATA [CACACA_site9312] | 10.5
TTAAATAAAAAAATAACACACATATAAATCTATATG [CACACA_site7482] | 9.75
TTTTTTTTTTTTGTAGTGCAAATTAAAAATATATGT | 9.39
ACTAAAAAAATAAACACACAGATTTATATAATATAT [CACACA_site4884] | 9.83
TACATCTGTAATGTGTGTACATATATGTATATATTT [XGTACX_site1805] | 9.87
CTAAAATACAGACACACACACACATATATATATATA [CACACA_site4150] | 11
AAAAAAAAAAAACACACACACACACTAATACATACA [CACACA_site8135] | 10.6
CATAAAATATAAAACACACACACATATATATATATA [CACACA_site223] | 10.7
TAAAGAAAAAGAGAATGTACATGAGAAAAGTATACT [XGTACX_site7472] | 9.79
TTTCCTTACCCTTTCCTGGTGTAGAAATTATACTCT [TGCATGCA_negctrl_site116] | 9.61
ATTCTTTTAAACAGTACACACACACCGATATATATA [CACACA_site8213] | 10.7
TTATACTAAATGAACACACACACATCTATATTTATA [CACACA_site6199] | 10.3
AATGGAAAATTATTAACACACACATATAAATATATA [CACACA_site7899] | 10.1

Sequence | gcPBM binding intensity (ln)
TTTTTTAATATTTATACATGCATGCCGATTACTATA [TGCATGCA_site26] | 9.87
TATAAATATGTATATGCATGTGGAATATATAATTAA [TGCATGCA_site226] | 9.69
TAAAAATTGAAGCACACACACAAAAGAAATACAATA [CACACA_site1113] | 10.9
AGTATACACGAACACACACACACATATATAAATATA [CACACA_site6913] | 10.7
TCTTTTAAACAGTACACACACACATATATATATATA [CACACA_site924] | 10.7
AAAAAAAAAAGACACACACACACACGCATATACATA [CACACA_site7289] | 10.7
AATACAGACAGACACACACACAAAATAAAATACAAA [CACACA_site245] | 10.5
AAAGAAAAAAAAAACACACACACACCCATTCAATAT [CACACA_site38] | 11.4
TATAATATTAATGACTGTACTCATACGTATATTTAT [XGTACX_site5493] | 9.76
AAAAAATACAGACACACACACACACGCATATAAATA [CACACA_site7644] | 10.8
AAGAAAAAAAAAATTACACACTGCGGACATACACAA [CACACA_site4838] | 9.98
TTTTAATGAAAACACACACACACATATATATATATA [CACACA_site5295] | 11.1
TATATATATATATATATATATATTAATATATATTAC [XGTACX_negctrl_site103] | 9.62
TACATACAGAAACACACACACACATATATATATATA [CACACA_site2919] | 11.1
AGAAAAGAGAAATGGGCACACACACCCATATTATAT [CACACA_site8433] | 10.1
ACATACGAAAATTGGAAGGATAGATAAAAAGAAAAT [CACACA_negctrl_site51] | 9.66
ACATATATATTTATATGTACATATATTTATATATAT [XGTACX_site7469] | 9.64
ATTTTATGATATATTTGTACTTAACATTTGGATATA [XGTACX_site5888] | 9.6
CATAAAATATAAAACACACACACATATATTTATATA [CACACA_site6247] | 10.5
AACACGCGCAGACACACACACACACGCACATATATA [CACACA_site7104] | 10.9
ATATAAATAATATAAATACACACTAAAAAAAATATA [CACACA_site542] | 9.84
ATACAATACAAAAACACACACAAAAAAAGAAAAGGA [CACACA_site2156] | 10.4
ATATATATATATGTCTGTACATAAAAAATAATAAAT [XGTACX_site3122] | 9.68

Sequence | gcPBM binding intensity (ln)
CATATATGTGATAACACGCACACAAATGTATAGAAT [CACACA_site2594] | 10.4
ATTAAATACATTAACACACACACAAATAAATACATA [CACACA_site5583] | 10.4
ATATATATAAAACACACACACAAAAAAAATAAAGAC [CACACA_site117] | 11.2
AAAAGATAATTATGCACACACACACCCCCACCCAAC [CACACA_site2570] | 10.9
TTTTAATTAAGACACACACACACATATAAATATGTA [CACACA_site7144] | 11
AGAAAAAAAAAACACACACACACACCCTCAATATAA [CACACA_site39] | 10.5
AAGAAATATTTATACACACACACAAACATATAAATA [CACACA_site6981] | 11.1
TCATTTCACAAACACACACACACAATATATTTCCTT [CACACA_site3905] | 10.3
CTAGCAAATACATACACACACACACCGATACATATA [CACACA_site9164] | 10.7
TCCAAATGTTTGCGTTGTACTCTTTTTTTAAAACTA [XGTACX_site5148] | 9.73
GTTATAGAAGCATTCACACACACACGGACATACACA [CACACA_site6801] | 10.7
ATTAAATGATCAAGGTGTACATTAACAAGAACTATA [XGTACX_site7022] | 9.72
GAGTTTTAATGTAATAGTACTTTAATTATTATATAT [XGTACX_site4527] | 9.7
ATTTTGTGTAGTGATGCATGTTATATATATATTTGA [TGCATGCA_site422] | 9.83
CATATATAATAATATTGTACATATATAATAATAATA [XGTACX_site3338] | 9.69
TAACCTAAAATAACTACACACACATAAAAAAAAAAA [CACACA_site8807] | 11.2
AATAAATATAAAAATGCACACACACTAATAAAAAAA [CACACA_site8201] | 11.4
AGAAAGAAAGAATACACACACACATATATATATATC [CACACA_site3744] | 11.5
GTATAATTGGAAATTACACACCTTAGAATGTAACAT [CACACA_site4059] | 9.68
CAGTTTAATTTACATAGTACATAATATTTTAATTTT [XGTACX_site1793] | 9.65
ATGAAAAAATTTATATGTACTTAAAATATAATCATA [XGTACX_site1228] | 9.33
TTTTTCAGATCCTATATAGTATCATATAAATTCCAT [CACACA_negctrl_site56] | 9.39
ACTTACCCATTTATTACACACATAAAGGAAAATTTT [CACACA_site4873] | 9.88

Sequence | gcPBM binding intensity (ln)
TATTTTTCTTTTTAAAAATATATCACATGAACATTA [XGTACX_negctrl_site183] | 9.39
TGGTATCAAAAGAATACACACACACCGACATATATA [CACACA_site9265] | 11.1
TCAACAAATAAACTTTGTACATATATACAAAATATA [XGTACX_site4447] | 9.53
ATGCTTTTGTCATGTGCACACACGTATATATTATAT [CACACA_site4163] | 10.3
ATTCATATGAAACACACACACACACCCATAAAAAAA [CACACA_site3246] | 10.5
AAAAAAAACACGCGCACACACACACCCACCCACCGA [CACACA_site2206] | 11.5
AAAAATAAAATATATACATGCATATACATATTATAT [TGCATGCA_site668] | 9.65
ATGCACTCATTGTGCACACGCATATTACGAAAAGAA [CACACA_site2638] | 9.86
AATATCTAAATAAAGTGTACTTACCTTATTAATTAT [XGTACX_site2276] | 9.64
TAATTATATAAATACACACACATACACCCAAATAAA [CACACA_site5819] | 11.1
TTTTTAAATATAAACAAAAAAAAAAAATATATCAAT [XGTACX_negctrl_site328] | 9.43
TTTATTTTGTTTTCTTGTACATAAATAATTACATAT [XGTACX_site4227] | 9.86
AAAAGAGAAATGGGCACACACACACCGATTATATAT [CACACA_site4942] | 11
TAGACTCCCAGACACACACACACACCCATATAATAT [CACACA_site593] | 10.5
AAAGCACCCATGCACACACACAAAGGAAAAGAAAAA [CACACA_site6249] | 10.3
ATAAACAATTAACAAACATGCAAATTTTAAATGTGT [TGCATGCA_site919] | 9.68
AAAAAACTTCACATATGTACTTAAAAAAAATTAAAA [XGTACX_site2368] | 9.43
TAATAATCCACAAGCACACACACACCCATATATATA [CACACA_site1267] | 10.8
AAATATATATACCACACACACATACCTCTATTTGTA [CACACA_site1854] | 11.1
GTTTCAAAATTAAACACACACAAAAAAAAAAAAAAA [CACACA_site2680] | 9.72
